Measured values taken from PubChem BioAssay (EPA / NIEHS).
Activity calls are given as the source filed them. How the source made its calls: active means hit-call score of the fitted dose curve at least 0.9, where 1 is the maximum; inactive means score below 0.9.

Columns and labels:
Details in all cases: mRNA level, 48 h; actives raise or lower the signal
[1] = read-out: Nuclear factor erythroid 2-related factor 2 (Homo sapiens) (UniProt Q16236); experiment: LTEA_HepaRG_NFE2L2: Life Technologies and Expression Analysis (LTEA) Assay for Nuclear factor erythroid 2-related factor 2 (NFE2L2) Transcription Factor using HepaRG (AID 2283527)
Summary of the method: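 Human liver HepaRG line treated in duplicate for 48 h with an eight-point series topping at 100 uM. Gene expression of NFE2L2 by qRT-PCR, bidirectionally fitted against the vehicle control.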

[2] = read-out: succinate dehydrogenase complex iron sulfur subunit B (SDHB), SDHB (gene 6390); experiment: LTEA_HepaRG_SDHB: Life Technologies and Expression Analysis (LTEA) Assay for succinate dehydrogenase complex iron sulfur subunit B (SDHB) using HepaRG (AID 2283528)
Summary of the method: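 HepaRG, 48 h exposure, 8-pt half-log series from 100 uM in 0.5% DMSO, duplicates. Readout: SDHB mRNA by Fluidigm qRT-PCR vs housekeeping genes; bidirectional fit relative to DMSO.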

[3] = read-out: Signal transducer and activator of transcription 3 (Homo sapiens) (UniProt P40763); experiment: LTEA_HepaRG_STAT3: Life Technologies and Expression Analysis (LTEA) Assay for Signal transducer and activator of transcription (STAT3) using HepaRG (AID 2283529)
Summary of the method: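 In this transcriptional endpoint, HepaRG cultures receive test chemicals at up to 100 uM for 48 h, tested in duplicate. STAT3 mRNA is normalized to ACTB, GAPDH and POLR2A.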

[4] = read-out: solute carrier (SLCO1B1), SLCO1B1 (gene 10599); experiment: LTEA_HepaRG_SLCO1B1: Life Technologies and Expression Analysis (LTEA) Assay for solute carrier (SLCO1B1) using HepaRG (AID 2283530)
Summary of the method: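 SLCO1B1 transcript read by qRT-PCR (Fluidigm arrays), normalized to three housekeeping genes, after 48 h chemical exposure of HepaRG cells; bidirectional concentration-response fitting versus 0.5% DMSO baseline. Eight-point half-log series, maximum 100 uM.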

[5] = read-out: sulfotransferase 2A1 (SULT2A1), SULT2A1 (gene 6822); experiment: LTEA_HepaRG_SULT2A1: Life Technologies and Expression Analysis (LTEA) Assay for sulfotransferase 2A1 (SULT2A1) using HepaRG (AID 2283531)
Summary of the method: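 HepaRG, 48 h chemical exposure, 8-pt half-log curve from 100 uM in 0.5% DMSO, duplicates. Readout: TaqMan qRT-PCR of SULT2A1 mRNA, housekeeping-normalized. Bidirectional fit vs DMSO baseline.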

[6] = read-out: Transforming Growth Factor (TGFA), TGFA (gene 7039); experiment: LTEA_HepaRG_TGFA: Life Technologies and Expression Analysis (LTEA) Assay for Transforming Growth Factor (TGFA) using HepaRG (AID 2283532)
Summary of the method: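 Gene expression of TGFA was quantified by qRT-PCR after human HepaRG cells were treated for 48 h with test chemicals (eight concentrations, highest 100 uM, 0.5% DMSO). Activity in either direction was fitted relative to DMSO.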

[7] = read-out: Transforming Growth Factor (TGFB1), TGFB1 (gene 7040); experiment: LTEA_HepaRG_TGFB1: Life Technologies and Expression Analysis (LTEA) Assay for Transforming Growth Factor (TGFB1) Transporter using HepaRG (AID 2283533)
Summary of the method: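 qRT-PCR readout of TGFB1 transcript in HepaRG lysates, normalized to three housekeeping genes; gain or loss of signal fitted relative to 0.5% DMSO vehicle. Exposure: 48 h, 8-point curve from 100 uM, duplicate wells.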

[8] = read-out: TIMP1, TIMP1 (gene 7076); experiment: LTEA_HepaRG_TIMP1: Life Technologies and Expression Analysis (LTEA) Assay for TIMP1 using HepaRG (AID 2283534)
Summary of the method: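 HepaRG, 48 h exposure, 8-pt half-log series from 100 uM in 0.5% DMSO, duplicates; TIMP1 transcript by Fluidigm qRT-PCR, housekeeping-normalized; bidirectional curve fit vs DMSO baseline.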

[9] = read-out: Tumor necrosis factor receptor 1 (TNFRSF1A), TNFRSF1A (gene 7132); experiment: LTEA_HepaRG_TNFRSF1A: Life Technologies and Expression Analysis (LTEA) Assay for Tumor necrosis factor receptor 1 (TNFRSF1A) using HepaRG (AID 2283535)
Summary of the method: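 HepaRG, 48 h plating then 48 h chemical exposure, serum-free induction media; 8-pt CRC from 100 uM, half-log, 0.5% DMSO vehicle, duplicates. Readout: TaqMan qRT-PCR (Fluidigm), housekeeping-gene normalized; bidirectional fit vs DMSO.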

[10] = read-out: Thyroid Hormone Responsive (THRSP), THRSP (gene 7069); experiment: LTEA_HepaRG_THRSP: Life Technologies and Expression Analysis (LTEA) Assay for Thyroid Hormone Responsive (THRSP) using HepaRG (AID 2283536)
Summary of the method: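 Cell model: human HepaRG, approx. 100,000 cells/well, 0.5% DMSO vehicle. Exposure lasts 48 h; phenobarbital 1 mM serves as induction positive control. Gene expression is measured by qRT-PCR against three endogenous control genes.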

Measured: AC50

Sequence of Nuclear factor erythroid 2-related factor 2 (Homo sapiens) (Q16236 whole entry, looked up): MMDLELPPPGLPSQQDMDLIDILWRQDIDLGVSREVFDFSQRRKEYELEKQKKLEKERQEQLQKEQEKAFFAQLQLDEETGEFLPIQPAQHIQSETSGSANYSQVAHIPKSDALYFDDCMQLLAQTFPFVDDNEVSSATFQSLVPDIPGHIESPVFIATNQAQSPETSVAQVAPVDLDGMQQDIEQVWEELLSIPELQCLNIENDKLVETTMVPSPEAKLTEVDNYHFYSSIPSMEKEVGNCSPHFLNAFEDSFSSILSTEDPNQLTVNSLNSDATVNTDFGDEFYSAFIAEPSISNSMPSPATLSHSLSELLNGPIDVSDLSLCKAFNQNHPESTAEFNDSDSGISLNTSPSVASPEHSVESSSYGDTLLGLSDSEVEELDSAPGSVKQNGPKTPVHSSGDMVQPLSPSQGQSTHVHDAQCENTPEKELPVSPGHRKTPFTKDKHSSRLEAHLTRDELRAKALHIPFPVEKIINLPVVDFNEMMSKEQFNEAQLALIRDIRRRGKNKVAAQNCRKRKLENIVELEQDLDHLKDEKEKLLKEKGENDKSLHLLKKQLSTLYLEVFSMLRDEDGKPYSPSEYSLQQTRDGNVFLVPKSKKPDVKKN
Sequence of Signal transducer and activator of transcription 3 (Homo sapiens) (P40763 whole entry, looked up): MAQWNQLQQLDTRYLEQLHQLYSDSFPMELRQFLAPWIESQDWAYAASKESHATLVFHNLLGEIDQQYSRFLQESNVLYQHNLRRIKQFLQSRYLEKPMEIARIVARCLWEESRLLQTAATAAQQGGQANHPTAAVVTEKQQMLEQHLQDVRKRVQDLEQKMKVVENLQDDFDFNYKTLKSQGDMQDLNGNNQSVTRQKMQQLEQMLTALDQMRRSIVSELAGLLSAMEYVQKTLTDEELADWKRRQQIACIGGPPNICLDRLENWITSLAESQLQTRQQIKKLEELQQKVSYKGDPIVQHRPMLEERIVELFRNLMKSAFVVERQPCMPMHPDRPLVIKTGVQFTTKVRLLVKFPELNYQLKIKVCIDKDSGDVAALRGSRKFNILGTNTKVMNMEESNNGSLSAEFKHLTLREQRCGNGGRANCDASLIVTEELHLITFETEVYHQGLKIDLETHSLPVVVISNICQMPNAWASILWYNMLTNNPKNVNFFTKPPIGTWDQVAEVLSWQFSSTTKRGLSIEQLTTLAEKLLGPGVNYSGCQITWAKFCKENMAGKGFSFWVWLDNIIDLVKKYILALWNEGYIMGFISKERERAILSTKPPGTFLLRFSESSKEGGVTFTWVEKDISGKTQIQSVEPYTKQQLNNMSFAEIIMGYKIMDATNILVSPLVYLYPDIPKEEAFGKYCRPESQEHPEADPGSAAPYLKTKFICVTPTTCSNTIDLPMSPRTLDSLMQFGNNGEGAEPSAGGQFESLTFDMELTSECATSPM

O=C(NC(=O)c1cc(F)c(F)cc1Cl)Nc1cc(F)ccc1N1CCC(C(=O)O)CC1
inactive: all assays above

N#Cc1ccc(N(CC(N)=O)CC(F)(F)F)cc1C(F)(F)F
active: [10] 0.103 µM
not listed: [6]
inactive: all other assays above

ClC1=C(Cl)[C@]2(Cl)[C@@H]3[C@H]4C[C@H]([C@@H]5O[C@H]45)[C@@H]3[C@@]1(Cl)C2(Cl)Cl
active: [4] 13.8 µM | [10] 93 µM
not listed: [6]
inactive: all other assays above

Nn1cnnc1
not listed: [6]
inactive: all other assays above

Cc1ccc(O)c(C)c1
not listed: [6]
inactive: all other assays above

O=C(O)C(F)(F)C(F)(F)C(F)(F)C(F)(F)C(F)(F)C(F)(F)C(F)(F)C(F)(F)F
active: [1] 74.9 µM | [4] 90.8 µM | [5] 77.4 µM | [7] 73.5 µM | [10] 58.6 µM
inactive: [2] | [3] | [8] | [9]

CN(C)c1nc(=O)n(C2CCCCC2)c(=O)n1C
not listed: [6]
inactive: all other assays above

Clc1ccc(Cl)cc1
not listed: [6]
inactive: all other assays above

Cc1cc2c3c(c1)C(c1ccccc1)=N[C@@H](NC(=O)c1ccncc1)C(=O)N3CC2
active: [1] 50 µM | [10] 22.7 µM
not listed: [6]
inactive: all other assays above

CCSC(=O)N(CC)C1CCCCC1
not listed: [6] | [7]
inactive: all other assays above

ClC1=C(Cl)[C@]2(Cl)[C@@H]3[C@@H]4C[C@@H]([C@H]5O[C@@H]45)[C@@H]3[C@@]1(Cl)C2(Cl)Cl
active: [1] 0.0292 µM | [3] 0.0319 µM | [10] 50 µM
not listed: [6]
inactive: all other assays above

Oc1ccc(C(c2ccc(O)cc2)(C(F)(F)F)C(F)(F)F)cc1
active: [5] 88.4 µM | [7] 76.5 µM
not listed: [6]
inactive: all other assays above

CC(C)C(=O)OCC(C)(C)C(OC(=O)C(C)C)C(C)C (stereo unspecified)
not listed: [6]
inactive: all other assays above

COS(=O)(=O)OC
not listed: [4] | [6]
inactive: all other assays above

O=NN(c1ccccc1)c1ccccc1
active: [9] 80.2 µM
not listed: [6]
inactive: all other assays above

CC(C)(c1ccccc1)c1ccc(O)cc1
active: [10] 78.2 µM
not listed: [6]
inactive: all other assays above

CCCCCCCCCC[N+](C)(C)CCCCCCCCCC
inactive: [2] | [3] | [4] | [7]
active: [1] 75 µM | [5] 80.9 µM | [8] 10.3 µM | [9] 79.3 µM | [10] 24.5 µM

Oc1c(Cl)c(Cl)c(Cl)c(Cl)c1Cl
active: [2] 2.04 µM | [3] 1.19 µM | [4] 3.96 µM | [5] 4.65 µM | [7] 5.06 µM | [8] 14.9 µM | [9] 5.95 µM | [10] 3.94 µM
inactive: [1]

C[C@]12CCC(=O)C=C1CC[C@@H]1[C@@H]2CC[C@@]2(C)[C@H]1CC[C@]2(C)O
active: [7] 45.8 µM | [9] 45.8 µM | [10] 0.81 µM
not listed: [6]
inactive: all other assays above

O=C(NC(=O)c1c(F)cccc1F)Nc1cc(Cl)c(OC(F)(F)C(F)F)c(Cl)c1
active: [3] 9.92 µM | [10] 9.92 µM
not listed: [6]
inactive: all other assays above

CCNc1nc(NC(C)C)nc(SC)n1
not listed: [6]
inactive: all other assays above

CCCCCCOC(=O)c1ccccc1C(=O)OCCCCCC
not listed: [6]
inactive: all other assays above

Cc1cc(O)ccc1Cl
not listed: [6]
inactive: all other assays above

c1ccc(-c2ccccc2)cc1
not listed: [6]
inactive: all other assays above

CCC(=O)O[C@H]1CC[C@H]2[C@@H]3CCC4=CC(=O)CC[C@]4(C)[C@H]3CC[C@]12C
active: [4] 12.6 µM
not listed: [6]
inactive: all other assays above

ClC1=C(Cl)[C@]2(Cl)[C@@H]3[C@@H](Cl)[C@H]4O[C@H]4[C@@H]3C1(Cl)C2(Cl)Cl
not listed: [6]
inactive: all other assays above

CN(C)CCO
not listed: [6]
inactive: all other assays above

O=S(=O)(O)C(F)(F)C(F)(F)C(F)(F)C(F)(F)C(F)(F)C(F)(F)F
active: [1] 0.979 µM | [2] 8.54 µM
not listed: [6]
inactive: all other assays above

O=S(=O)(O)C(F)(F)C(F)(F)C(F)(F)C(F)(F)F
not listed: [6]
inactive: all other assays above

CCCCCCCCOC(=O)c1ccccc1C(=O)OCCCCCCCC
not listed: [6]
inactive: all other assays above

CCOCCOC(C)=O
not listed: [6]
inactive: all other assays above

Cc1ccccc1CO[C@@H]1C[C@@]2(C(C)C)CC[C@]1(C)O2
active: [10] 71.7 µM
not listed: [6]
inactive: all other assays above

C1CC2OC2CC1C1CO1 (stereo unspecified)
not listed: [6]
inactive: all other assays above
